Laboratory results reported in PubChem BioAssay AID652096 (National Center for Advancing Translational Sciences (NCATS), 2013).
Activity calls are given as the source filed them.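 The calls were made as follows: active = fold change of 2 or more in glucocerebrosidase protein level on Western blot; inactive = the rest.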

Target: Lysosomal acid glucosylceramidase (Homo sapiens) (UniProt P04062)
Assay: Extended Characterization of Activators of N370S glucocerebrosidase as a Potential Chaperone Treatment of Gaucher Disease: Western Blot
Details: Patient cells, GCase protein level, active compounds read high
Source text: Glucocerebrosidase (GCase) catalyzes the hydrolysis of beta-glucocerebroside to glucose and ceramide in lysosomes. Mutations in the glucocerebrosidase gene result in Gaucher disease, an autosomal recessive lysosomal storage disorder. Many of the mutations encountered in patients with Gaucher disease are missense alterations that may cause misfolding, decreased stability and/or mistrafficking of this lysosomal protein. […] These inhibitors include iminosugar analogs and other inhibitors that were discovered as part of previous work. However, the enhancement of enzyme activity by the chaperone action of an enzyme inhibitor must be balanced against the direct inhibition of the enzyme. […] In this extended characterization of our probe, we have further characterized the activity of our probe in relevant models. In this Western Blot assay, we examined the effects of compounds to increase GCase activity. NIH Chemical Genomics Center [NCGC] NIH Molecular Libraries Probe Production Centers Network [MLPCN] MLPCN Grant: MH086442 Assay Submitter (PI): Ellen Sidransky, NHGRI
The cells were plated and exposed to the compounds. Cells were harvested and the cell extracts were subjected to SDS-PAGE and Western blotting procedures to evaluate the extent of upregulation of GCase activity.

Sequence of Lysosomal acid glucosylceramidase (Homo sapiens) (P04062 40-536 N409S): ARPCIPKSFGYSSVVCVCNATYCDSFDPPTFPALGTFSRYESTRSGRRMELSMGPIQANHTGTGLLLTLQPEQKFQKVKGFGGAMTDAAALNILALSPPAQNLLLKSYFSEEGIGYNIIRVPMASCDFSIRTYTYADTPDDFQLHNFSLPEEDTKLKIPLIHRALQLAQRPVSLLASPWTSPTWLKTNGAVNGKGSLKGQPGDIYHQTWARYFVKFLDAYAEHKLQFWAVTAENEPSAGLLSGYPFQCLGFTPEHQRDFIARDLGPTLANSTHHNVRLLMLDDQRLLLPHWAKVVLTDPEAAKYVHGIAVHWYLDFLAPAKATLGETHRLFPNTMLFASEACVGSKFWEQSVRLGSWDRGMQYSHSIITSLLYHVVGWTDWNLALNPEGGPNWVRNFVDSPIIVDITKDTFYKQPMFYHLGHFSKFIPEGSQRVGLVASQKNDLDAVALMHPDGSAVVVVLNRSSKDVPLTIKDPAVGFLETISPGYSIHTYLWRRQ

SMILES | fold change
C#Cc1ccc(NC(=O)c2cnn3c(C)cc(C)nc23)cc1 | 2 (active)
